Bioassay records from PubChem BioAssay.
Shiga inhibitor: blocks Shiga toxin action in Vero cells; Vero cells, Shiga toxin protein synthesis inhibition reporter; inhibition, % at 38.7 µM; 9.2% of 290,000 active; AID 2315; in the data active = inhibition mostly above about 28%, no sharp cut-off; inactive = mostly below about 43%; also: 0% is about no effect
HCV inhibitor: inhibitors of hepatitis C virus infection. Huh7.5.1 HCVcc-Cre infection, luciferase reporter, 44 h. Potency, µM (top dose mostly 41.8 µM), for the others: at the top dose activity change, negative = inhibition, most hits filed as inhibitors. 3.4% of 340,000 active. AID 651820; also: potency is read from the fitted curve at half-maximal effect; % is scaled to controls: 0 for no effect and ±100 for the full control effect
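Infectious HCVcc-Cre (~0.5 moi) was added to cells just after compound, with cells seeded 4 h earlier at 1,000 per well. Luciferase activity after 44 h culture reported infection; substrate was incubated 15 min at room temperature before reading.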
Pf growth 48h: P. falciparum growth inhibition at 48 hours (one generation). P. falciparum luciferase growth in erythrocytes, 48 h. Potency, µM (titrated, usually from 28.7 µM), for inactives: at the top dose activity change, negative = inhibition, hits mostly inhibitors. 5.9% of 310,000 active. AID 504832; also: potency is read from the fitted curve at half-maximal effect; % is scaled to controls: 0 for no effect and ±100 for the full control effect
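Compounds are pin-transferred into medium, infected erythrocytes (2% hematocrit, 0.1% parasitemia final) are added, and plates sit one parasite generation at 37 C in 5% CO2. Detection reagent is then added and luminescence measured.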
Pf growth 96h: P. falciparum growth inhibition at 96 hours. P. falciparum luciferase reporter growth, 96 h. Potency, µM (highest dose often 28.7 µM), without a hit: top-dose activity change, negative = inhibition, most hits filed as inhibitors. 6.9% of 320,000 active; also: potency is read from the fitted curve at half-maximal effect; % is scaled to controls: 0 for no effect and ±100 for the full control effect
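Compounds incubated with erythrocytes infected by luciferase-expressing P. falciparum (2% hematocrit, 0.05% parasitemia final) for 96 hours, 37 C in 5% CO2. Growth inhibition scored as decreased luciferase luminescence.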
HCMV antiviral: human cytomegalovirus inhibition; activity change, negative = inhibition, % at 57.5 µM; 4.5% of 410,000 active; AID 1259415; HFF cells, HCMV-luciferase reporter, 72 h; hits give low values; in the data active = activity change below about -60%; inconclusive = no clear call, values can overlap the other calls; inactive = above about -39%; also: % is scaled to controls: 0 for no effect and ±100 for the full control effect
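After 16 h attachment at 37C, HFF cells received test compound and HCMV-luciferase (1 PFU/cell); reporter luminescence read 72 h later, data normalized against buffer-only and known inhibitor Salinomycin.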
CHX counter: affects cycloheximide protein synthesis inhibition readout, counter-screen; cell reporter, cycloheximide protein synthesis inhibition counterscreen; max response, %; 12% of 300,000 active; in the data active = max response mostly above about 13%, no sharp cut-off; inactive = mostly below about 14%; also: read at 38.3 µM for the half of the compounds with a filed dose; 0% is about no effect
The depositor's hits bear a star; ? = inconclusive; . = no result shown; + = active, no number; [ ] = remark or other dose. In the library only some 21% were active in any assay of this set; here they are far more common. Unless noted, calls follow the shape of the dose curve; as a rule, active = well fitted inhibition curve with a large enough effect; inconclusive = small, poorly fitted or top-dose-only effect, or another doubt; inactive = no such curve, though single readings can be large or run the other way.

SMILES	Shiga inhibitor	HCV inhibitor	Pf growth 48h	Pf growth 96h	HCMV antiviral	CHX counter
C/C(=N\NC(=O)c1ccc([N+](=O)[O-])cc1)c1cccc([N+](=O)[O-])c1	3	8%	27%	?	45	11
CCOc1cc(C2c3c(oc4ccc(F)cc4c3=O)C(=O)N2Cc2ccco2)ccc1O (stereo unspecified)	.	.	.	.	5	.
Cc1ccc2cccc(Oc3ncnc4scc(-c5ccc(Cl)cc5)c34)c2n1	-11	-20%	?	10µM*	-27	-4
COc1ccc(CN(C(=O)Nc2ccc(C)c(F)c2)C2CCN(C(C)=O)CC2)cc1	.	.	.	.	2	.
Cn1c(=NC(=O)C2CCCCC2)sc2cc([N+](=O)[O-])ccc21	99*	0%	42%	31%	6	42*
CC1=CC(=O)C(C(C)C)=C/C1=C(\c1cc(C(C)C)c(OP(=O)(O)O)cc1C)c1ccccc1C(=O)O	3	?	-35%	?	-98*	1
CC(=O)Nc1ccc(/C=N/NC(=O)c2cc3cc(C)ccc3nc2C)cc1	43	-1%	.	8%	-8	-1
COc1ccc(N2CCC(CNC(=S)Nc3cc(C)cc(C)c3)C2)cc1 (stereo unspecified)	15	-28%	9.3µM*	?	-27	8
COC(=O)c1ccc(N)c2c(N)ccc(C(=O)OC)c12	.	.	.	.	-8	.
CC1CCc2sc(C(=O)NNC(=O)c3ccncc3)cc2C1 (stereo unspecified)	.	-5%	-10%	7%	?	.
CSc1ccc(/C=C(/NC(=O)c2ccco2)C(=O)N2CCOCC2)cc1	-9	7%	-1%	?	31	-3
O=[N+]([O-])c1cccc(/C=N/Nc2nc(C(Cl)(Cl)Cl)nc3ccccc23)c1	-11	?	1µM*	?	23	1
Cc1cc(C)c(S(=O)(=O)Nc2ccccc2C(=O)OCC(=O)NCc2ccccc2)c(C)c1	-7	2%	?	-1%	?	-4
COC(=O)/C(=C(/F)Sc1cc(C)c(O)c(C)c1)C(F)(F)F	-6	10%	9.3µM*	.	.	8
COC1=C(C)C(=O)C2=C(C1=O)C(CO)N1C(C#N)C3CC4C(C1C2N1CCOC41)N3C (stereo unspecified)	.	.	.	.	-99*	.
O=C(CSc1ccc(F)cc1)Nc1ccc(N2CCOCC2)cc1	30	-14%	25%	106%	31	27*
Cc1cccc(NC(=O)c2ccc3c(c2)OCCO3)n1	50*	-13%	251%	361%	.	45*
CCCN=C(C)C1=C(O)c2ccccc2C1=O	84*	0%	95%	154%	6	107*
O=C(Nc1nnc(-c2ccc3c(c2)CCCC3)o1)c1c(F)cccc1F	76*	-1%	115%	189%	?	26
Cc1ccnc(N/N=C/c2ccco2)n1	47	3%	.	91%	61	41*
Cc1ccc2ncnc(NCCC(=O)O)c2c1	18	12%	-1%	-15%	19	-2
CCn1ncc(-c2csc(N)n2)c1C	31	-10%	96%	?	16	26*
O=C1OC(COCC#Cc2ccccc2)CN1c1ccccc1 (stereo unspecified)	.	.	.	.	-8	.
Cc1ccc2occ(-c3cc(-c4ccc(F)cc4)nc4c3COc3ccc(F)cc3-4)c(=O)c2c1	.	.	.	.	11	.
Cc1ccc(C(=O)Nc2cccc3cccnc23)cc1Cl	.	.	.	.	44	.
SMILES	Shiga inhibitor	HCV inhibitor	Pf growth 48h	Pf growth 96h	HCMV antiviral	CHX counter
O=C(OCCC12CC3CC(CC(C3)C1)C2)c1ccc(NCc2cc(O)ccc2O)cc1	.	2.2µM*	.	.	-77*	.
Cc1c(C)n(Cc2ccccc2)c2ccc(C(=O)OCCN(C)C)cc12	68	?	-5%	?	-19	29*
CC(C)/C=N/Nc1nc(-c2ccc(Br)cc2)cs1	54*	-17%	50%	0%	-2	31*
Cc1ccc(C(=O)Cc2ccccc2)c(O)c1	.	-13%	.	.	?	.
CC1CCCN(CCCNC(=O)CCn2nc(-c3ccccc3)ccc2=O)C1 (stereo unspecified)	-15	?	5%	-17%	13	-3
Cc1ccccc1-c1nn2c(-c3ccccc3)nnc2s1	-16	?	?	9.3µM*	-19	-4
COc1cc(NC(=O)Cn2ccn(-c3cc(C)cc(C)c3)c(=O)c2=O)cc(OC)c1	.	.	.	.	6	.
O=C(CSc1ccc(F)cc1)NC1CCCCC1	71*	13%	86%	15%	13	36*
CCc1nc2ccccc2c(C(=O)Oc2cccc3cccnc23)c1C	-4	2.2µM*	?	?	27	3
c1ccc2c(CNc3ccc(CNc4ncn[nH]4)cc3)cccc2c1	+	9%	14%	?	-29	23*
O=C(COC(=O)c1cccc(Br)c1)NCc1ccco1	.	9%	.	.	1	.
O=[N+]([O-])c1ccccc1SN(Cc1ccccc1)c1ccccn1	13	5%	7%	9%	38	-2
CCCCn1nnnc1C1(C)CCC(=O)N1CCc1ccccc1F (stereo unspecified)	.	.	.	.	-7	.
CCCCCCSc1cccc(-c2nc3ccc(C)cn3c2NC2CCCCC2)c1	.	5%	9.3µM*	5.2µM*	-2	.
CCN(C(=O)C(NS(=O)(=O)c1cccc2nsnc12)c1ccccc1)c1ccccc1 (stereo unspecified)	.	.	.	.	-6	.
Cc1ccc(C(OC(=O)c2ccco2)C(=O)NC2CCCC2)cc1 (stereo unspecified)	2	-9%	8%	34%	-14	-7
COCCCN1C(=O)c2ccc(C(=O)Nc3ccccc3OC)cc2C1=O	-4	6%	21%	4.7µM*	5	6
O=C(NCc1ccccc1Cl)c1ccc(-n2cnc3cccnc32)cc1	.	.	.	.	-94*	.
N#CC1=C(N)NC(SCC(=O)Nc2ccccc2)=C(C#N)C12CCCCC2	-6	?	?	13µM*	-21	-3
CCOC(=O)c1[nH]c2cc3c(cc2c1NC(=O)CN1CC(C)CC(C)C1)OCO3 (stereo unspecified)	45	0%	-2%	5.9µM*	46	2
CCn1c(SCC(=O)N2CCN(c3ccccc3)CC2)nnc1-c1c[nH]c2ccccc12	-3	8.9µM*	?	?	-75*	-1
O=C(Nc1ccc(N2CCN(C(=O)c3cccs3)CC2)cc1)c1cccc(F)c1	17	-21%	?	7%	35	1
COc1ccc(Nc2cc3[nH]c(-c4cccc(C(F)(F)F)c4)cc3cn2)cc1OC	.	.	.	.	-20	.
